Inconclusive results are not listed. Calls of active or inactive are those of the source. Unless noted, calls come from the whole dose curve; as a rule, active = well fitted curve in the direction sought with a large enough effect; inconclusive = small, poorly fitted or top-dose-only effect, or another doubt; inactive = no such curve, though single readings can be large; an effect the other way counts as inactive or inconclusive.

The nature of test [1]: qHTS for Inhibitors of the Functional Ribonucleoprotein Complex (vRNP) of Lassa (LASV) Arenavirus: LASV Primary Screen - GLuc reporter signal (AID 1347082; calls by dose curve; tested in HEK293 reporter line; note: series mostly up to about 57 µM; nearly all actives have a fitted effect of over 60% in size). On the technique in general: In qHTS, concentration-response curves come from the screen itself.
Test [2] is described as follows: qHTS for Inhibitors of the Functional Ribonucleoprotein Complex (vRNP) of Lassa (LASV) Arenavirus: Viability assay - alamar blue signal for LASV Primary Screen (AID 1347083; calls by dose curve; tested in HEK293 reporter line; note: series mostly up to about 57 µM; nearly all actives have a fitted effect of over 80% in size).
Test [3] is described as follows: qHTS for Inhibitors of the Functional Ribonucleoprotein Complex (vRNP) of Lymphocytic Choriomeningitis Arenaviruses (LCMV): Viability assay - alamar blue signal for LCMV Primary Screen (AID 1347085; calls by dose curve; tested in HEK293 reporter line; note: series mostly up to about 57 µM; nearly all actives have a fitted effect of over 80% in size).
Test [4] addresses Nucleoprotein (Lymphocytic choriomeningitis virus (strain Armstrong)) (UniProt P09992). Briefly: qHTS for Inhibitors of the Functional Ribonucleoprotein Complex (vRNP) of Lymphocytic Choriomeningitis Arenaviruses (LCMV): LCMV Primary Screen - GLuc reporter signal (AID 1347086; calls by dose curve; note: series mostly up to about 57 µM; nearly all actives have a fitted effect of over 70% in size).
A short description of test [5]: qHTS of pediatric cancer cell lines to identify multiple opportunities for drug repurposing: Primary screen for TC32 cells (AID 1347089). Note: nearly all actives have a fitted effect of over 60% in size. Note: potency is the fitted concentration of half-maximal effect. In a few lines: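 Luminescent CellTiter-Glo read-out of metabolically active TC32 cells after 48 h compound exposure. Primary: MIPE 11-point, 0.78 nM–46 µM; NPC 8-point, 0.59 nM–46 µM. Confirmatory: 11-point dilutions.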
A short description of test [6]: qHTS of pediatric cancer cell lines to identify multiple opportunities for drug repurposing: Primary screen for DAOY cells (AID 1347090). Note: nearly all actives have a fitted effect of over 55% in size. Note: potency is the fitted concentration of half-maximal effect. In a few lines:
(§1)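 Viability measured as metabolically active cells via CellTiter-Glo luminescence following 48 hours of compound exposure, 11-point dilutions in confirmatory testing. 500-1,000 cells/well plated 5 hours before dosing; controls were DMSO and 2.3 µM bortezomib.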

The nature of test [7]: qHTS of pediatric cancer cell lines to identify multiple opportunities for drug repurposing: Primary screen for SJ-GBM2 cells (AID 1347091). Note: potency is the fitted concentration of half-maximal effect. The procedure, abridged: as §1
Test [8] is described as follows: qHTS of pediatric cancer cell lines to identify multiple opportunities for drug repurposing: Primary screen for A673 cells (AID 1347092). Note: nearly all actives have a fitted effect of over 45% in size. Note: potency is the fitted concentration of half-maximal effect. The procedure, abridged:
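A673 cells (500-1,000 cells/well in growth media) were pre-incubated 5 h at 37 degrees C, then exposed to compounds for 48 h. Viability was read as CellTiter-Glo luminescence; concentration-response curves came directly from the primary screen.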

A short description of test [9]: qHTS of pediatric cancer cell lines to identify multiple opportunities for drug repurposing: Primary screen for SK-N-MC cells (AID 1347093). Note: potency is the fitted concentration of half-maximal effect. In a few lines:
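Metabolically active cells were quantified by ATP-dependent luminescence (CellTiter-Glo, 15 min at room temperature) following 48 h treatment. Cells had been plated at 500-1,000 per well and settled for 5 h beforehand.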

Test [10] in a line: qHTS of pediatric cancer cell lines to identify multiple opportunities for drug repurposing: Primary screen for BT-37 cells (AID 1347094). Note: potency is the fitted concentration of half-maximal effect. In a few lines: (§2)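 Plated cells (500-1,000 per well, growth media) were allowed to settle for 5 hours, treated with compound dilutions for 48 hours, then lysed with CellTiter-Glo for 15 min at room temperature before luminescence reading.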

Test [11] in a line: qHTS of pediatric cancer cell lines to identify multiple opportunities for drug repurposing: Primary screen for NB-EBc1 cells (AID 1347095). Note: potency is the fitted concentration of half-maximal effect. The procedure, abridged: as §2
Test [12] can be described thus: qHTS of pediatric cancer cell lines to identify multiple opportunities for drug repurposing: Primary screen for U-2 OS cells (AID 1347096). Note: nearly all actives have a fitted effect of over 50% in size. In a few lines: (§3)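 Viability after 48 h compound treatment at 37C, 500-1,000 cells/well, read as ATP luminescence with CellTiter-Glo. Primary screens used 11-point (MIPE, 0.78 nM-46 µM) or 8-point (NPC, 0.59 nM-46 µM) final concentrations; follow-up screens used 11-point dilutions.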

Test [13] is described as follows: qHTS of pediatric cancer cell lines to identify multiple opportunities for drug repurposing: Primary screen for SK-N-SH cells (AID 1347098). Note: nearly all actives have a fitted effect of over 65% in size. Note: potency is the fitted concentration of half-maximal effect. The procedure, abridged:
(§4)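 Cells (500-1,000/well) rested 5 h, then received compounds for 48 h; metabolically active cells were measured by CellTiter-Glo luminescence. Final concentrations spanned up to 46 µM (MIPE, 11-point) or 0.59 nM-46 µM (NPC, 8-point) in primary screens, 11-point in follow-ups.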

Test [14] in a line: qHTS of pediatric cancer cell lines to identify multiple opportunities for drug repurposing: Primary screen for NB1643 cells (AID 1347099). Note: nearly all actives have a fitted effect of over 50% in size. The procedure, abridged:
as §2

A short description of test [15]: qHTS of pediatric cancer cell lines to identify multiple opportunities for drug repurposing: Primary screen for LAN-5 cells (AID 1347100). Note: potency is the fitted concentration of half-maximal effect. In a few lines:
as §3

Test [16] can be described thus: qHTS of pediatric cancer cell lines to identify multiple opportunities for drug repurposing: Primary screen for BT-12 cells (AID 1347101). Note: nearly all actives have a fitted effect of over 25% in size. Note: potency is the fitted concentration of half-maximal effect. In a few lines:
as §4

A short description of test [17]: qHTS of pediatric cancer cell lines to identify multiple opportunities for drug repurposing: Primary screen for Rh18 cells (AID 1347102). Note: nearly all actives have a fitted effect of over 65% in size. The procedure, abridged: as §3
A short description of test [18]: qHTS of pediatric cancer cell lines to identify multiple opportunities for drug repurposing: Primary screen for Saos-2 cells (AID 1347097). Note: nearly all actives have a fitted effect of over 40% in size. Note: potency is the fitted concentration of half-maximal effect. The procedure, abridged: as §2

Chain of Nucleoprotein (Lymphocytic choriomeningitis virus (strain Armstrong)) (P09992 whole entry, looked up): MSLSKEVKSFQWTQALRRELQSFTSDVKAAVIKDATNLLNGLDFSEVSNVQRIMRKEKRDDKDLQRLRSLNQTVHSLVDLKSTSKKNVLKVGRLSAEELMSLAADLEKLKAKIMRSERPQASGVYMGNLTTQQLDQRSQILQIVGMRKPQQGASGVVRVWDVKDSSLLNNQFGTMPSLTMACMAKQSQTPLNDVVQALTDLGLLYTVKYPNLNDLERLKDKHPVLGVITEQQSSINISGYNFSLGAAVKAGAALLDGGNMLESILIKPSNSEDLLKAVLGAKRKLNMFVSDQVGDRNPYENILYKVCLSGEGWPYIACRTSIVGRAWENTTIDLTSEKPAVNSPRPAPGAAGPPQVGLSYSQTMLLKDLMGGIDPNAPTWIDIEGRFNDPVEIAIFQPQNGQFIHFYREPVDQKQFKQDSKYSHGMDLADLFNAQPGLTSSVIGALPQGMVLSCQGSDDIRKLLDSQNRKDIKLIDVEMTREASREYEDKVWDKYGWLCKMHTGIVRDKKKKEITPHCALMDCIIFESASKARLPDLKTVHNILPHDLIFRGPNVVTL

On to `C=CCN1CC[C@]23CCCC[C@H]2[C@H]1Cc1ccc(O)cc13`, for which the Potency entry in [1], in test [2], in test [3], in test [4], in [5] and in test [6] was “inactive” in each case. The Potency entry in [7], in test [8], in test [9], in test [10], in [11] and in test [12] was “inactive” each time. Besides, the Potency entry in test [13], in test [14], in test [15], in [16] and in [17] was “inactive” each time.

Regarding `C[N+]1(C)[C@@H]2CC[C@H]1CC(OC(=O)C(CO)c1ccccc1)C2` (some centres not stated), the Potency entry in test [1], in test [2], in [3], in test [4], in test [5] and in [6] was “inactive” each time. Besides, the Potency result in test [7], in [8], in test [10], in [11], in [12] and in test [18] was “inactive” throughout. The Potency result in test [14], in [15], in test [16] and in [17] was “inactive” each time.

As to `CCNc1nc(Cl)nc(NCC)n1`, the Potency result in [1], in [2], in test [3], in test [4], in test [5] and in [6] was “inactive” each time. For the same compound, the Potency result in [7], in [8], in [9], in [10], in test [11] and in test [12] was “inactive” in each case. Moreover, the Potency result in test [13], in test [14], in test [15] and in test [17] was “inactive” throughout.

Regarding `C[C@@H]1O[C@@H](O[C@@H]2C=C3CC[C@@H]4[C@H](CC[C@]5(C)[C@@H](c6ccc(=O)oc6)CC[C@]45O)[C@@]3(C)CC2)[C@H](O)[C@H](O)[C@H]1O`, the Potency result in test [1], in test [2], in test [3] and in [4] was “inactive” throughout. Also, the Potency was 3.3 nM (active) in [5]; 2.1 nM (active) in [6]; 6.7 nM (active) in [7]; 2.7 nM (active) in [8]; 1 nM (active) in test [9]; 2.5 nM (active) in test [10]. Moreover, the Potency in [11] is 11.9 nM (active); in [18], 3.8 nM (active); in test [13], 68.7 nM (active); in [15] it was 10.6 nM (active); in test [16] it was 3.1 nM (active).

For the compound `CCOC(=O)NC(O)C(Cl)(Cl)Cl` (configuration not stated), the Potency entry in [1], in test [2], in test [3], in test [4], in test [5] and in [6] was “inactive” in each case. For the same compound, the Potency result in test [7], in test [8], in test [9], in test [10], in test [11] and in test [12] was “inactive” throughout. The Potency entry in test [13], in test [14], in test [15] and in [17] was “inactive” throughout.

On to `c1ccc2nc(N3CCNCC3)ccc2c1`, for which the Potency result in test [1], in [2], in [3], in test [4], in test [5] and in [6] was “inactive” in each case. Moreover, the Potency entry in test [7], in [8], in [10], in test [11], in test [12] and in [18] was “inactive” in each case. Besides, the Potency result in test [15], in test [16] and in test [17] was “inactive” each time.

For `NC1(c2ccccc2)CCCCC1`, the Potency entry in [1], in test [2], in [3], in test [4], in test [5] and in [6] was “inactive” in each case. The Potency result in test [7], in test [10], in [11], in test [12], in [18] and in [13] was “inactive” throughout. Further, the Potency entry in test [14], in [15] and in [17] was “inactive” throughout. In test [8], the Potency was 30300 nM (active).

With `CC(C)=C[C@@H]1[C@@H](C(=O)OCc2coc(Cc3ccccc3)c2)C1(C)C`, the Potency result in test [1], in [2], in [3], in [4], in [5] and in test [6] was “inactive” throughout. In addition, the Potency entry in test [7], in test [8], in test [10], in [11], in test [12] and in [18] was “inactive” each time. Also, the Potency entry in test [13], in [14], in test [15] and in [17] was “inactive” throughout.

`COc1cc(CC(C)N)cc2c1OCO2` (configuration not stated): the Potency result in [1], in [2], in [3], in test [4], in [5] and in test [6] was “inactive” throughout. Further, the Potency result in [7], in [9], in [10], in test [11], in test [12] and in test [18] was “inactive” each time. Moreover, the Potency entry in test [13], in [15] and in test [17] was “inactive” each time.

The record behind these values is PubChem BioAssay (NCATS).
